HIF act: HIF pathway transcriptional activation; U2OS HRE-luciferase reporter, luminescence; normalized: DMSO 0%, desferrioxamine 100%; activation, % at 7.5 µM (by protocol); 300,000 compounds, 0.32% hits;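 active = mean activation of at least 10% of the iron chelator positive control signal, with at least half of replicates also reaching 10%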
sPLA2-III inh: Inhibits HGIII-sPLA2 liposome hydrolysis, primary screen | Q9NZ20 | QFRET BODIPY PC-A2 liposome hydrolysis, fluorescence | inhibition, % at 12.2 µM | 370,000 compounds, 0.56% hits;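 active = inhibition above mean plus 3 SD of compounds lying within the high and low control bounds, cut at about 19% in these data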;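 note: 0% = median of test compound wells and 100% = no enzyme DMSO wells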
Target sequence (Q9NZ20 whole entry, looked up): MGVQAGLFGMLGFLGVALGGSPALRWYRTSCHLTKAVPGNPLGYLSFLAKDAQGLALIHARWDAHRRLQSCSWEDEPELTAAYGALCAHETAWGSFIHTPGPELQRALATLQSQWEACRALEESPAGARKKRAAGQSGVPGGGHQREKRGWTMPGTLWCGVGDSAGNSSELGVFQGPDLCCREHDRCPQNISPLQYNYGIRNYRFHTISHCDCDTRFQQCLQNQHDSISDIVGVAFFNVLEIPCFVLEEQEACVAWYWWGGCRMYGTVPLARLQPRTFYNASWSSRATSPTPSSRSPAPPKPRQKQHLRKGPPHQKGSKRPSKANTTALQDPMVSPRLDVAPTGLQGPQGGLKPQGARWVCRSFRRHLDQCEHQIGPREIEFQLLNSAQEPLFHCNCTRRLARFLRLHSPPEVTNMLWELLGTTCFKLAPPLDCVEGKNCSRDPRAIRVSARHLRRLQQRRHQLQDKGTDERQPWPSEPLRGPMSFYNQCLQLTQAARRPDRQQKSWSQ
PLCg1 inh: PLC-gamma1 (human) inhibition, primary screen. P19174. purified PLC-gamma1, fluorogenic substrate, fluorescence. inhibition, % at 12.2 µM. 370,000 compounds, 0.84% hits. AID 720700; in the data active = inhibition above about 9.5%
AHR act: human AHR activation; P35869; AHR-responsive luciferase reporter cells, luminescence; activation, % at 5 µM; 320,000 compounds, 2.5% hits; in the data active = activation above about 47%;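 note: 0% = vehicle wells and 100% = reference agonist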
CR mimetic SO: yeast age-related superoxide inhibition as caloric restriction mimetic; S. cerevisiae aged cells, superoxide DHE fluorescence; active compounds read low; superoxide response (% of plate mean), % at 10 µM; 330,000 compounds, 0.18% hits;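 active = superoxide response under a set limit, about three screen SD below normal, cut at about 65% in these data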;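 note: yeast aged for seven days with compound at 30 °C before DHE staining; 100% = average MFI of all compound-treated wells on the plate with controls excluded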
PLC-beta3 inh: blocks human PLC-beta3 enzyme activity; Q01970; Purified PLC-beta3, fluorogenic substrate, fluorescence; inhibition, % at 12.2 µM; 370,000 compounds, 0.18% hits; AID 720704; in the data active = inhibition above about 11%;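 note: 0% = median of compound wells on plate and 100% = full blocker control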
hGIII sPLA2 conf: human GIII-sPLA2 inhibition, confirmation. shares compounds with sPLA2-III inh. recombinant hGIII-sPLA2, BODIPY PC-A2 QFRET fluorescence. inhibition, % at 12.2 µM. 2,000 compounds, 34% hits;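 active = mean inhibition across triplicates above the hit cutoff set in the earlier primary screen, cut at about 19% in these data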;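 note: 0% = enzyme with DMSO and 100% = DMSO wells lacking enzyme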
535nm interf: 535nm fluorescence interference, HGIII-sPLA2 counter-screen | shares compounds with sPLA2-III inh | BODIPY FL product fluorescence interference, QFRET | inhibition, % at 12.2 µM | 2,000 compounds, 8.5% hits;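 active = average inhibition above the solvent-only control mean plus 3 SD, cut at about 6% in these data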;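 note: 0% = DMSO with substrate plus product and 100% = DMSO with substrate alone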
535nm interf DR: interferes with 535nm fluorescence in dose response counter-screen. IC50, µM. AID 743455. shares compounds with sPLA2-III inh. BODIPY FL product fluorescence interference, cell-free. 240 tested, under 10 active;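 active = IC50 at or below 10 µM; inactive = IC50 above 10 µM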
Active calls of the source: *; / = no result shown; ! = a repeat was not active. In the library only some 3.9% were active in any assay of this set; here they are far more common.

SMILES	HIF act	sPLA2-III inh	PLCg1 inh	AHR act	CR mimetic SO	PLC-beta3 inh	hGIII sPLA2 conf	535nm interf	others
CCc1ccc(NC(=O)CCn2cccc2)cc1	1	-18	-1	6	110	1	/	/
O=C(N/N=C\c1cn[nH]c1-c1ccccc1)c1ccc([N+](=O)[O-])cc1	0	-3	5	17	99	3	/	/
CSc1cccc(NC(=S)N2CCC(N(C)C3CCCC3)CC2)c1	0	19*	-2	3	115	-7	11	-17
COc1cccc(/C=N/Nc2ncnc(N)c2[N+](=O)[O-])c1OC	1	/	/	1	90	/	/	/
O=C(C1CCN(C2CCN(Cc3ccc4c(c3)CCO4)CC2)CC1)N1CCOCC1	0	5	0	0	94	-6	/	/
CCOc1ccccc1NC(=O)CSc1c(C)n[nH]c1C	0	8	8	5	134	5	/	/
Cc1ccccc1Nc1nc(N)nc(CCl)n1	1	20*	3	1	92	-9	3	-8
CC1(C)CC(=O)C(N=Nc2ccc(C(F)(F)F)cc2[N+](=O)[O-])=C(O)C1	0	20*	-9	37	105	-2	10	-4
CCC1(c2ccccc2)NC(=S)N(c2cccc(C)c2C)N1 (stereo not given)	1	20*	-1	9	91	1	22*	1
CC(=O)Nc1ccc(-n2cc(-c3ccccc3)[nH]c2=S)cc1	1	17	2	32	95	2	/	/
COc1cccc(C(=O)Nc2c[nH]c(=O)[nH]c2=O)c1	0	21*	0	4	97	-6	3	-5
CCOC1=CC2=C(C(=O)C(Cl)=CC2=O)[C@@H]2CN(S(=O)(=O)c3ccc(C)cc3)[C@@H](c3ccccc3)[C@H]12	/	31*	1	/	/	-5	69*	11*
CCOc1ccccc1NC(=O)C(OC(=O)c1ccc(NC(=O)CC#N)cc1)c1ccccc1 (stereo not given)	-1	-35	-9	3	110	-20	/	/
Cc1ccccc1NC(=O)CN1C(=O)CCSc2ccccc21	/	2	-1	/	/	0	/	/
CCOc1ccc(NCC2CCOC(C)(C)C2)cc1 (stereo not given)	0	20*	3	7	92	2	12	-4
COC(=O)[C@]12C[C@H](CC(=O)NCC3CCCCC3)C(=O)N(Cc3ccc(Cl)cc3Cl)C1=C[C@H](C(C)(C)C)O[C@@H]2C	/	-3	0	/	/	2	/	/
O=C(NC(=S)Nn1cnnc1)c1cccc(Br)c1	0	22*	-1	0	98	-9	4	-2
Fc1cccc(-c2n[nH]c(=S)n2-c2ccccc2)c1	1	25*	-12	1	99	-13	18	1
O=C(N/N=C/c1ccc(Cl)cc1)c1n[nH]c2c1CCCC2	2	21*	2	8	105	-4	-2	-5
COC(=O)N/N=C/c1c(C)nn(-c2cccc(Cl)c2)c1Cl	1	20*	-2	-10	111	-1	5	-6
S=c1[nH]nc(-c2cc(-c3ccccc3)n[nH]2)n1/N=C/c1ccccc1	0	14	-1	11	122	-5	/	/
c1nc(NCC2CC2)c2cc(-c3ccc4c(c3)OCO4)ccc2n1	/	-15	-183	/	/	-246	/	/
NNc1nc2c(Cl)c(Cl)ccc2s1	1	24*	-5	84*	106	-8	19	13*
O=C(Cc1noc2ccccc12)NNC(=S)Nc1ccc(Cl)cc1	0	29*	8	3	106	-4	26*	1
CCC(=O)OCCCN1CCC2(CCCCC2)C1=O	/	7	5	/	/	7	/	/
SMILES	HIF act	sPLA2-III inh	PLCg1 inh	AHR act	CR mimetic SO	PLC-beta3 inh	hGIII sPLA2 conf	535nm interf	others
NC(N)=NC(=S)Nc1ccc(Cl)cc1	-7	21*	4	/	95	-5	18	-4
S=c1[nH]c2cc(Cl)ccc2s1	0	24*	1	9	88	-10	21*	1
CCOC(=O)c1c(C)[nH]c(C(=O)N/N=C/c2ccc(OC)c(OC)c2)c1C	1	0	-6	34	123	-8	/	/
COc1ccc(NC(=O)c2nc3ccccc3s2)cc1	0	-7	-8	24	72	-5	/	/
CCOC(=O)C1CCCN(C(=O)c2cc3ncc(Br)cn3n2)C1 (stereo not given)	0	21*	-7	0	137	-4	0	-9
COC(=O)[C@]12C[C@H](CC(=O)NCc3cccs3)C(=O)N(Cc3cccc4ccccc34)C1=C[C@H](C(C)C)O[C@@H]2C1CC1	/	-16	5	/	/	4	/	/
CC(=O)N1CCN(C(=O)c2ccc(Oc3ccccc3)cc2)CC1	0	5	5	-1	97	3	/	/
COc1ccccc1-c1noc(-c2ccncc2)n1	2	2	-1	20	95	0	/	/
CC(C)C(=O)Nc1nc2cc3c(cc2s1)OCCO3	-1	0	-1	37	84	-7	/	/
CCOc1ccccc1N(CC(=O)Nc1ccc(S(=O)(=O)N2CCOCC2)cc1)S(=O)(=O)c1ccc(Cl)cc1	0	23*	0	2	70	0	-5	-4
Cc1cccc(-n2c3nc(=O)[nH]c(=O)c-3cc3cc([N+](=O)[O-])ccc32)c1	0	25*	-3	0	93	-2	20*	6.6*
COc1ccc(N2C(=O)CC(NCC#N)C2=O)cc1 (stereo not given)	-1	-5	1	-2	104	-5	/	/
Cc1nc2ccc(NC(=O)c3cccc(C(F)(F)F)c3)cc2o1	2	-6	-3	11	105	2	/	/
Cc1ccccc1-n1nc(C(=O)c2cccs2)cc(-c2nc3ccccc3[nH]2)c1=N	0	23*	-92	28	104	-98	19	7.4*
COc1ccccc1-c1cccc([C@@H]2C[C@H]3[C@H](CON3C)CN2C(=O)C(C)(C)C)c1	/	8	-1	/	/	3	/	/
CCn1c(CSCc2ccc(C)cc2)n[nH]c1=S	0	30*	1	/	101	-6	25*	3
Cc1cc([N+](=O)[O-])nn1CC(=O)N/N=C/c1ccccc1F	0	5	1	0	92	-4	/	/
Nc1ccc(NC(=O)c2cccs2)c(Cl)c1	1	22*	-1	-1	119	-3	7	2
Cc1nc2c(nc1C)C(=O)c1ccccc1C2=O	/	1	2	/	/	4	/	/
